# Measured values published in the supplement of paper PMC8253809.
# Values joined by “and” are separate entries in the source; they are usually repeats but may differ in a detail not shown here. Equal entries are not always repeated.
# What was measured:
# Test in all cases: growth inhibition (% activity, log2 RLU normalised to DMSO / staurosporine); higher = more growth inhibition
# Settings in all cases: 33 µM
# DIPGX29 = system: DIPGX29 (H3.3 K27M diffuse intrinsic pontine glioma line)
# Summary of the method: (§1)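 For each approved drug, the growth-inhibition value is the replicate median of per-plate normalised CellTiter-Glo data. Luminescence was log2-transformed and expressed as % activity between solvent and positive control wells. Drugs were applied in triplicate at a single final concentration of about 33 μM for 7 days at 37 °C, 5% CO2 to pHGG cell lines and H9-derived neural stem cells.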
# DIPGX37 = system: DIPGX37 (H3.3 K27M diffuse intrinsic pontine glioma line)
# Summary of the method: as §1
# DIPGX7 = system: DIPGX7 (H3.3 K27M diffuse intrinsic pontine glioma line)
# Summary of the method: as §1
# DIPGX9 = system: DIPGX9 (diffuse intrinsic pontine glioma line)
# Summary of the method: as §1
# HGGX39 = system: HGGX39 (paediatric high-grade glioma line)
# Summary of the method: as §1
# HGGX6 = system: HGGX6 (H3.3 G34R paediatric high-grade glioma line)
# Summary of the method: as §1
# HNSC = system: HNSC
# Summary of the method: as §1
# SUDIPGIV = system: SUDIPGIV (diffuse intrinsic pontine glioma line)
# Summary of the method: as §1
# SUDIPGVI = system: SUDIPGVI (diffuse intrinsic pontine glioma line)
# Summary of the method: as §1
# SUDIPGXIII = system: SUDIPGXIII (diffuse intrinsic pontine glioma line)
# Summary of the method: as §1
Compound,growth inhibition (DIPGX29),growth inhibition (DIPGX37),growth inhibition (DIPGX7),growth inhibition (DIPGX9),growth inhibition (HGGX39),growth inhibition (HGGX6),growth inhibition (HNSC),growth inhibition (SUDIPGIV),growth inhibition (SUDIPGVI),growth inhibition (SUDIPGXIII)
COC(=O)Nc1nc2cc(C(=O)c3ccc(F)cc3)ccc2[nH]1,5.17%,7.48%,3.54%,6.48%,-0.271%,3.94%,63.6%,-1.42%,0.822%,5.19%
N=C(N)c1ccc(OCCCCCOc2ccc(C(=N)N)cc2)cc1,12.3%,-2.71%,16.9%,13.9%,42.9%,20.2%,43.6%,45%,44.2%,16.5%
CN1CCC[C@@H]1CCO[C@](C)(c1ccccc1)c1ccc(Cl)cc1,5.74%,3.39%,5.71%,2.23%,6.24%,5.32%,4.55%,0.591%,2.52%,1.69%
Cc1ccc(NC(=O)c2ccc(CN3CCN(C)CC3)cc2)cc1Nc1nccc(-c2cccnc2)n1,4.56% and 0.376%,3.89% and 0.0929%,5.28% and 3.03%,2.43% and -0.42%,8.41% and 4.83%,5.52% and -1.5%,3.25% and -0.323%,4.42% and 1.82%,4.93% and -0.526%,-15.8% and 0.752%
Cc1ccc(C(=O)c2cc(O)c(O)c([N+](=O)[O-])c2)cc1,-4.7%,-1.02%,-1.81%,-2.4%,-1.44%,-3.36%,0.397%,-4.56%,-2.71%,1.37%
CCCSc1nc(N[C@@H]2C[C@H]2c2ccc(F)c(F)c2)c2nnn([C@@H]3C[C@H](OCCO)[C@@H](O)[C@H]3O)c2n1,2.23%,3.23%,4.99%,1.97%,5.25%,1.74%,20.6%,3.4%,3.52%,0.841%
Clc1ccc2c(c1)C(N1CCNCC1)=Nc1ccccc1O2,0.461%,1.52%,1.07%,1.29%,4.43%,-0.239%,0.635%,0.284%,2.1%,0.741%
O=c1[nH]cc(F)c(=O)[nH]1,5.88%,-2.07%,2.93%,10.5%,5.4%,7.93%,25.3%,14.4%,4.5%,2.68%
OC1(c2ccc(Cl)c(C(F)(F)F)c2)CCN(CCCC(c2ccc(F)cc2)c2ccc(F)cc2)CC1,22.5%,-5.49%,5.28%,-1.11%,4.1%,4.08%,71.6%,4.36%,-7.48%,51.7%
Cc1ccc(C(=O)Nc2ccc(CN3CCN(C)CC3)c(C(F)(F)F)c2)cc1C#Cc1cnc2cccnn12,60.2%,59.1%,51.4%,56.7%,56.8%,50%,62.7%,18.6%,6.05%,22.9%
COc1ccc(CN2CCN(C(c3ccc(F)cc3)c3ccc(F)cc3)CC2)c(OC)c1OC,3.37%,4.29%,2.14%,3.16%,7.88%,4.43%,7.5%,2.85%,3.72%,-11.1%
CC(c1cc2ccccc2s1)N(O)C(N)=O (stereo not given),0.492%,-0.829%,0.715%,-0.313%,-0.313%,-1.42%,-0.145%,-2.98%,-1.81%,0.685%
Cc1c(-c2ccc(O)cc2)n(Cc2ccc(OCCN3CCCCCC3)cc2)c2ccc(O)cc12,22.4%,0.0572%,20.3%,1.94%,8.64%,16.4%,26.1%,18.8%,-5.95%,1.05%
CCCCCCOC(=O)NC(=N)c1ccc(NCc2nc3cc(C(=O)N(CCC(=O)OCC)c4ccccn4)ccc3n2C)cc1,0.869%,2.08%,1.77%,1.32%,1.62%,2.11%,1.37%,0.438%,2.67%,-16.9%
CCCC(C(=O)OCCN(CC)CC)(c1ccccc1)c1ccccc1,3.18%,1.54%,2.35%,0.685%,0.885%,3.92%,4.69%,1.52%,1.12%,2.55%
C[C@]12CC[C@@H]3c4ccc(O)cc4CC[C@H]3[C@@H]1C[C@@H](O)[C@@H]2O,-2.64%,-2.04%,-1.85%,-3.27%,-3.05%,-3.15%,1.55%,-0.339%,-10.4%,1.55%
CCOC(=O)c1c(CSc2ccccc2)n(C)c2cc(Br)c(O)c(CN(C)C)c12,0.0747%,-1.13%,3.04%,0.402%,0.0757%,-2.62%,53.4%,-4.36%,-8.38%,3.61%
CC(C)(C)CC(C)(C)c1ccc(OCCOCC[N+](C)(C)Cc2ccccc2)cc1,65.1%,71.8%,69%,43.5%,64.3%,43.9%,82.7%,47.1%,64.5%,73.4%
COC(=O)CCc1ccc(OCC(O)CNC(C)C)cc1 (stereo not given),0.107%,1.63%,0.0919%,0.526%,0.823%,1.03%,-0.617%,-1.21%,1.48%,0.0941%
CC/C(=C(/CC)c1ccc(O)cc1)c1ccc(O)cc1,-0.353%,0.261%,1.61%,0.802%,-1.26%,-0.016%,-1.62%,0.624%,0.165%,-10.6%
S=c1[nH]cnc2nc[nH]c12,20.1%,10.9%,25.3%,10.6%,23.2%,24.2%,58.1%,28.8%,13.4%,18.8%
